Reference: PubChem BioAssay (NCATS)
Inconclusive results are not listed. Active and inactive are the calls of the source. The call rests on the fitted dose curve; in most records, active means well fitted curve in the direction sought with a large enough effect; inconclusive means small, poorly fitted or top-dose-only effect, or another doubt; inactive means no such curve, though single readings can be large; an effect the other way counts as inactive or inconclusive.

Columns and labels:
[1] = qHTS Assay for Identifying Gametocytocidal Compounds (AID 743244);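 further: on the % scale 0 is the no-effect control and ±100 the full control effect; actives lower the fluorescent signal which means gametocytes are killed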; settings: P. falciparum 3D7 stage III-V gametocytes, alamarBlue, 72 h; max response: hits give low values
In short: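 P. falciparum 3D7 stage III–V gametocytes (20,000 cells/well) were exposed to compounds for 72 h at 37 °C, 5% CO2. AlamarBlue was then added for 24 h; decreased resorufin fluorescence (Ex 525/Em 598 nm) indicated loss of viability.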

[2] = qHTS assay for measurement of the activity of small molecule inhibitors on Zika virus induced Caspase-3 activity in human iPSC derived neural progenitor cells (hNPCs) (AID 1224857); further: % of control where 0% means no effect; nearly all actives have a fitted effect of over 65% in size
In short: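 hNPCs seeded 350 cells/well, cultured 16–20 h; compounds added 1 h before ZIKV (2 FFU/cell), 37 C 6 h. Caspase-Glo 3/7 luminescence after 30 min RT; % inhibition from induction scaled to uninfected (0%) and infected (100%) wells.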

[3] = qHTS assay for measurement of the activity of small molecule inhibitors on Zika virus induced Caspase-3 activity in human astrocytoma cells (AID 1224859);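 further: plate controls were ZIKV-infected untreated cells for no effect and uninfected cells for full effect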
In short: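 Luminescence read-out (Caspase-Glo 3/7, 30 min RT) of caspase activity in SNB-19 cells infected 6 h with ZIKV, 2 FFU/cell, after 1 h compound pretreatment; % inhibition from induction normalised to uninfected (0%) and infected (100%) wells.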

[4] = qHTS assay to identify small molecule inhibitors of chordoma cells - UCH-1 (AID 1259355); further: on the % scale 0 is the no-effect control and ±100 the full control effect; nearly all actives have a fitted effect of over 55% in size
In short: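 Luminescent ATP read-out (CellTiter-Glo, 30min at room temperature) measured viability of UCH-1 cells exposed for 48hr to test drugs at 15 concentrations, co-dosed with a five-agent combination of auranofin, camptothecin, doxorubicin, rubitecan and topotecan.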

[5] = qHTS assay to identify small molecule inhibitors of chordoma cells - UCH-2 (AID 1259356); further: series mostly up to about 46 µM; on the % scale 0 is the no-effect control and ±100 the full control effect

Measured: max response

COc1cc(C(=O)NCCCCCC(=O)O)cc(OC)c1OC
inactive: [1] 4.11% | [2] | [3] | [4] | [5]

CCCCCCCCCCC(CO)CCCCCCCC (stereo not given)
inactive: [1] -4.55% | [2] | [3] | [4] | [5]

Nc1ccncc1N
inactive: [1] 8.86% | [2] | [3] | [4] | [5]

O=C(O)/C=C/c1ccc(Cn2ccnc2)cc1
inactive: [1] 13.5% | [2] | [3] | [4] | [5]

C[C@@H](c1ncncc1F)C(O)(Cn1cncn1)c1ccc(F)cc1F (stereo not given in full)
inactive: [1] 4.12% | [2] | [3] | [4] | [5]

CN1C(=O)CC(c2ccccc2)C1=O (stereo not given)
inactive: [1] -11.3% | [2] | [3] | [4] | [5]

Cn1c(=O)c2c(ncn2CCO)n(C)c1=O
inactive: [1] 6.91% | [2] | [3] | [4] | [5]

OCCN1C[C@H](O)[C@@H](O)[C@H](O)[C@H]1CO
inactive: [1] 4.21% | [2] | [3] | [4] | [5]

C/C(=C(\CCO)SS/C(CCO)=C(\C)N(C=O)Cc1cnc(C)nc1N)N(C=O)Cc1cnc(C)nc1N
inactive: [1] -3.83% | [2] | [3] | [4] | [5]

CCCNC(C)C(=O)Nc1c(C)csc1C(=O)OC (stereo not given)
inactive: [1] 7.96% | [2] | [3] | [4] | [5]

Cc1ccc(S(=O)(=O)NC(=O)NC2CCCCCCC2)cc1
inactive: [1] 5.01% | [2] | [3] | [4] | [5]

NCC1CCC(C(=O)Oc2ccc(CCC(=O)O)cc2)CC1 (stereo not given)
inactive: [1] 9.03% | [2] | [3] | [4] | [5]

Cc1onc(-c2ccccc2)c1-c1ccc(S(N)(=O)=O)cc1
inactive: [1] 7.78% | [2] | [3] | [4] | [5]

CCOC(N)=O
inactive: [1] -2.14% | [2] | [3] | [4] | [5]

CN(C(=O)c1c(O)c2ccccc2n(C)c1=O)c1ccccc1
inactive: [1] -2.29% | [2] | [3] | [4] | [5]

O=C(O)c1ccc[n+]([O-])c1
inactive: [1] -6.63% | [2] | [3] | [4] | [5]

COc1ccc(Cc2cnc(N)nc2N)cc1OC
inactive: [1] 1.42% | [2] | [3] | [4] | [5]

O=C(O)Cc1cn(-c2ccccc2)nc1-c1ccc(Cl)cc1
inactive: [1] 6.52% | [2] | [3] | [4] | [5]

CN/C(=C\[N+](=O)[O-])NCCSCc1csc(CN(C)C)n1
inactive: [1] 18.9% | [2] | [3] | [4] | [5]

O=C1CC[C@@H](C(=O)O)N1
inactive: [1] -5.19% | [2] | [3] | [4] | [5]

COc1ccc2cc(CCC(C)=O)ccc2c1
inactive: [1] -1.38% | [2] | [3] | [4] | [5]

O=C(O)c1cc(=O)c2ccccc2o1
inactive: [1] 42.7% | [2] | [3] | [4] | [5]

O=c1[nH]cnc2nc[nH]c12
inactive: [1] -7.32% | [2] | [3] | [4] | [5]

C=CCOc1ccccc1OCC(O)CNC(C)C (stereo not given)
inactive: [1] 5.69% | [2] | [3] | [4] | [5]

CCc1nnc(NS(=O)(=O)c2ccc(N)cc2)s1
inactive: [1] -5.5% | [2] | [3] | [4] | [5]

COc1ccc(C(=O)N2CCN(CC(=O)N3CCOCC3)CC2)cc1
inactive: [1] -4.8% | [2] | [3] | [4] | [5]

CC(O)CCCCn1c(=O)c2c(ncn2C)n(C)c1=O (stereo not given)
inactive: [1] -9.87% | [2] | [3] | [4] | [5]
